Drawing on PubChem BioAssay AID463173 (ICCB-Longwood Screening Facility, Harvard Medical School, 2010), this text covers survival for 96 compounds.

Each structure is given as a SMILES string. Hit rate of the full screen: of about 52,000 compounds, about 4,300 (8.3%) were called active. For the sample, actives were picked, then their nearest neighbours and some compounds at random. Unmarked numbers belong to inactive results. No stated cut-off is given here; in the data, active means survival mostly below about 52% (no sharp cut-off); inactive means mostly above about 56%.

The subject of the assay is DeltatarO mutant. Put plainly: growth inhibition of S. aureus wild type versus tarO mutant, primary screen, teichoic acid synthesis inhibitors, RN4220, OD600 (AID 463173). The settings on record: OD600, 18 h, stronger effect = lower value, screened at 18.75 µg/mL (by protocol).
With `CCOC(=O)c1ccc(Nc2ncnc3c2cnn3-c2cccc(Cl)c2)cc1`, the survival was 75%. As for `CCCCN(CC)C(=O)c1ccc2c(c1)NC(=O)c1ccccc1S2`, the figure is 104%; as for `COc1ccccc1NC(=O)CSc1nnc2c(n1)[nH]c1ccccc12`, 77%; as for `CCc1ccc(CNC(=O)c2ccc(Cn3c(=O)c4cccn4c4cccnc43)cc2)cc1`, 67%.

For the compound `CCCn1cnc2cc(NC(=O)c3cc(OC)c(OC)c(OC)c3)ccc21`, the survival is 66%. To `Cc1cc(C)cc(N(C)S(=O)(=O)c2nnc(NC(=O)COc3ccc(Cl)cc3)s2)c1` belongs 80%; to `COC(=O)c1ccc(Cn2c(=O)cc(C)c3c(C)nn(C)c32)cc1`, 66%; to `N#Cc1c(-n2ncnc2-c2ccc(F)cc2)sc2c1CCCCC2`, -4% (active).

With `CCS(=O)(=O)N1CCc2cc(C(=O)Nc3cc([N+](=O)[O-])ccc3C)ccc21`, the survival is 40% (active). For the compound `CCOC(=O)c1ccc(NC(=O)CSc2nc3ccccc3c(=O)n2CCNC(C)=O)cc1`, the survival is 91%. For `CCc1cccc(C)c1NC(=O)CCn1c(=O)c2cccn2c2ccccc21`, the survival was 58%. As to `O=C(c1cc2sccc2n1Cc1ccccc1)N(Cc1ccco1)Cc1cccs1`, the survival is 96%. To `COc1ccc(CCNC(=O)c2nc(SCc3ccc(F)cc3)ncc2Cl)cc1OC` belongs 46% (active). As for `CCOc1ccc(S(=O)(=O)N(CC(=O)Nc2ccc3c(c2)OCO3)c2ccccc2)cc1`, the figure is 72%. To `CCOC(=O)c1ccc(CN(Cc2ccc(Br)cc2)S(=O)(=O)c2cccc(Cl)c2C)cc1` belongs 84%. `COc1ccc2nc(NC(=O)c3nc(S(=O)(=O)Cc4cccc(C)c4)ncc3Cl)sc2c1`: the survival is 49%. To `Cc1ccccc1CNC(=O)Cn1c(=O)c2cccn2c2cccnc21` belongs 76%; to `Cc1cc(Nc2ccccc2O)nc(C)n1`, 67%; to `COc1ccc(C(NC(C)=O)c2ccc(OC)cc2)cc1`, 77%. To `COc1ccc(-c2nc(SCC(=O)NC3CCCC3)c(-c3ccc(OC)cc3)[nH]2)cc1` belongs 71%; to `CCOc1cc(C2c3c(-c4ccccc4O)n[nH]c3C(=O)N2CCc2ccccc2)ccc1O` (stereo unspecified), 29% (active). To `Cc1ccc(-n2nc3c(=O)n(C(C)C(=O)NCc4ccco4)nc(C)c3c2C)cc1` (stereo unspecified) belongs 47% (active); to `CCCN(C(=O)c1cn(C)c(=O)c2ccccc12)c1ccccc1C`, 79%. With `OCc1nc2ccccc2n1Cc1c(F)cccc1Cl`, the survival is 99%. As for `CCOc1ccc(C(=O)Nc2ccc3oc(-c4ccncc4)nc3c2)cc1`, the figure is 74%; as for `Cc1ccc(OCc2nc(-c3ccc(C(=O)N4CCN(c5cc(Cl)ccc5C)CC4)cc3)oc2C)cc1`, 76%.

On to `COC(=O)c1c(NC(=O)Cc2cccs2)sc2c1CCCC2`, for which the survival is 119%. As for `CCOC(=O)c1nc(Nc2cccc(C)c2)c2ccccc2n1`, the figure is 75%; as for `CCCN1C(=O)c2oc3cc(C)cc(C)c3c(=O)c2C1c1ccc(F)cc1` (stereo unspecified), 49% (active); as for `COc1cccc(CNC(=O)c2c(C)oc3ncnc(N4CCOCC4)c23)c1`, 87%. As for `CC(C)c1ccc(-c2nnn(CC(=O)OC3CCCCC3)n2)cc1`, the figure is 87%. In the case of `Cc1ccccc1NC(=O)Cn1nc(-c2ccc(F)cc2)c2cnc3ccccc3c21`, the survival was 25% (active). With `COc1ccccc1NC(=O)c1sc2ncn(Cc3ccccc3Cl)c(=O)c2c1C`, the survival is 99%. With `COc1cc(-c2nc3cc(Cl)ccc3o2)cc(OC)c1OC`, the survival was 87%. To `c1ccc(Nc2nc(-c3ccncc3)cs2)cc1` belongs 100%; to `Cc1ccccc1-c1noc(-c2ccccc2OCC(=O)Nc2cccc([N+](=O)[O-])c2)n1`, 51%. To `CCc1cccc(OCC(=O)Nc2ccc(S(=O)(=O)Nc3ncccn3)cc2)c1` belongs 43% (active); to `COc1ccc(NC(=O)CCS(=O)(=O)c2cccc3nonc23)cc1Cl`, 68%. Regarding `Cc1ccc(-n2ncc3c(NCCc4ccccc4)ncnc32)cc1Cl`, the survival is 65%.

`O=C(CSc1nc2cc(C(=O)NC3CCCC3)ccc2c(=O)n1CC1CCCO1)c1ccc(F)cc1` (stereo unspecified): the survival was 96%. To `Cc1ccc2c(CC(=O)Nc3c(C(=O)c4ccc(F)cc4)oc4ccccc34)coc2c1` belongs 60%; to `CCOc1ccccc1NC(=O)C1=C(C)Nc2ncnn2C1c1ccccn1` (stereo unspecified), 25% (active); to `O=C(c1ccc2c(c1)N(Cc1ccc(F)cc1)C(=O)c1ccccc1S2(=O)=O)N1CCC(Cc2ccccc2)CC1`, 72%. To `CCN1CCc2nc3sc(C(=O)Nc4cccc(Cl)c4C)c(N)c3cc2C1` belongs 125%; to `COc1ccc(OC)c(C2CC(=O)Nc3c2c(=O)[nH]c2nc4ccccc4n32)c1` (stereo unspecified), 164%; to `CC(C)N(Cc1nc(-c2ccc(Cl)cc2)no1)C(=O)c1ccc(C(C)(C)C)cc1`, -1% (active). For `CCOC(=O)c1c(-c2ccccc2)oc2ccc(N(C(C)=O)S(=O)(=O)c3cc(C)ccc3C)cc12`, the survival is 54%.

`O=C(NCCSCc1ccccc1)C1CCN(S(=O)(=O)Cc2ccccc2)CC1`: the survival was 66%. To `CCCN(C(=O)c1cc2c(=O)oc3ccccc3c2s1)c1ccccc1C` belongs 54%; to `COc1cccc(/C=N/n2c(N)nc3ccccc32)c1OC`, 82%. As for `O=C(O)CCCn1c(=O)oc2ccccc21`, the figure is 96%. Consider `CCSc1ncc(Cl)c(C(=O)Nc2sc3c(c2C(=O)NCCCOC)CCCC3)n1`, for which the survival is 108%. As for `COc1ccccc1NC(=O)c1sc2cccc(Cl)c2c1Cl`, the figure is 64%; as for `O=C(NCc1ccc(Cl)cc1)c1ccc2c(c1)NC(=O)C(CS(=O)(=O)Cc1ccccc1Cl)N2` (stereo unspecified), 94%. As for `COc1cc(NC(=O)CN2C(=O)C(c3ccc(C)cc3)=NC23CCCCCC3)cc(OC)c1`, the figure is 83%; as for `COc1cccc(-c2nnc(SCC(=O)NC3CCCCC3)o2)c1`, 73%. To `COc1ccc(Cn2c(CCC(=O)Nc3cccc(OC)c3)nc3cccnc32)cc1` belongs 68%; to `COc1ccc(-c2nn3c(=O)cc(CN4CCN(C(=O)Nc5ccc(C)c(Cl)c5)CC4)nc3s2)cc1`, 78%.

As for `COc1ccc(-n2nnc(C(=O)Nc3ccccc3F)c2N)cc1`, the survival is 68%. As for `O=C1COc2cc(S(=O)(=O)CCC(=O)NC3CCCCC3)c(Cl)cc2N1`, the figure is 93%; as for `O=C(NCC(c1cccnc1)N1CCc2ccccc2C1)C(=O)Nc1ccc(F)cc1F` (stereo unspecified), 107%; as for `C#CCOc1ccc(-c2nnc(Nc3cccc(C)c3)c3ccccc23)cc1`, 31% (active). Turning to `CCN(CC)S(=O)(=O)c1ccc(NC(=O)CN(c2ccccc2)S(=O)(=O)N(C)C)cc1`, the survival was 69%. To `Cn1nc(-c2ccccc2F)c2cc(C(=O)N3CCN(c4ccccc4F)CC3)sc21` belongs 40%. To `CCOc1ccc(C(=O)NCC(c2cccs2)S(=O)(=O)c2ccccc2)cc1` (stereo unspecified) belongs 97%. To `CCSc1oc(-c2ccco2)nc1S(=O)(=O)c1ccc(Br)cc1` belongs 54%; to `CC(C)C(=O)Nc1ccc(NC(=O)c2ccccc2)nc1`, 87%. On to `O=C(Cc1ccccc1)Nc1sc2c(c1C(=O)Nc1ccccc1Cl)CCCC2`, for which the survival is 31% (active). To `Cc1cc(=O)n2nc(N3CCC(C(=O)NCc4ccccc4Cl)CC3)sc2n1` belongs 87%. In the case of `CC(=O)Nc1ccc(NC(=O)CCCn2nc(C)c3sc4ccccc4c3c2=O)cc1`, the survival was 83%.

As for `N#C/C(=C\c1ccc(-c2ccc(F)cc2F)o1)c1nc2ccccc2[nH]1`, the survival is 22% (active). To `CCCOc1ccc(OC(=O)c2c(-c3ccccc3Cl)noc2C)cc1` belongs 84%; to `Cc1ccc(NC(=O)CCN2CCN(CCO)CC2)cc1C`, 54%; to `CC(C)CNS(=O)(=O)c1ccc(N2CCCCS2(=O)=O)cc1`, 82%. To `CCCn1c2ccccc2c2cnn(CC(=O)N3CCC(C)CC3)c(=O)c21` belongs 76%; to `Cc1nn(CCC(=O)Nc2cccc(C#N)c2)c(C)c1S(=O)(=O)N1CCC(C)CC1`, 89%; to `COC(=O)c1nnn(CC(=O)Nc2c(C)cccc2C)c1N`, 87%. Consider `CCOCCCn1c(SCC(=O)Nc2ccccc2CC)nc2ccccc2c1=O`, for which the survival was 80%.

In the case of `COc1ccc(C2C(=O)N(C3CCC(C)CC3)CC(=O)N2C2CCCC2)cc1OC` (stereo unspecified), the survival was -2% (active). To `CCOc1ccc2oc(=O)cc(CN3CCN(c4ccc(OC)cc4)CC3)c2c1` belongs 73%; to `COc1ccc(/C=C/c2nc(-c3ccccc3O)n(-c3ccccc3)n2)cc1OC`, 13% (active). To `Cc1ccc(-c2noc(-c3ccc(N4CCN(C)CC4)c([N+](=O)[O-])c3)n2)cc1` belongs 85%; to `Cc1ccc(CNC(=O)C2CCCN(c3nc4c(C)cc(C)cc4s3)C2)cc1` (stereo unspecified), 94%. As for `CC(C)c1ccc(OCC(=O)Nc2c(Cl)ccc3nsnc23)cc1`, the figure is 41% (active); as for `COC(=O)/C(C#N)=C/c1ccc(-c2ccccc2)o1`, 75%.

For `CCOC(=O)c1sc(NC(=O)C2c3ccccc3Oc3ccccc32)c(C#N)c1C`, the survival was 72%. As for `O=C1CC(c2ccccc2)Sc2nc3ccccc3n21` (stereo unspecified), the figure is 66%. To `CC1(C)C(=O)N(CC(=O)Nc2ccc(Cl)cc2)c2ccccc21` belongs 83%. To `Cc1cc(C)n(-c2nc(C)c(C)c(=O)n2CC(=O)Nc2ccc(Cl)c(Cl)c2)n1` belongs 82%; to `Cc1oc(CC(C)C)cc1C(N)=O`, 100%; to `Cc1oc2c(c1C(=O)NCCO)CCCC2`, 85%. For `Cc1ccc(NC(=O)CN2C(=O)CCc3cc(S(=O)(=O)N4CCOCC4)ccc32)cc1F`, the survival was 47% (active). To `CCOc1ccc(-n2c(=O)c3c4c(sc3n(CC(=O)NC(C)CC)c2=O)CCC4)cc1` (stereo unspecified) belongs 142%; to `Cc1ccc(-c2cc(NC(=O)C(C)Oc3ccccc3F)on2)cc1` (stereo unspecified), 33% (active). In the case of `O=C(c1cc(-c2cccc(Cl)c2)on1)N1CCN(c2ccccc2)CC1`, the survival is 23% (active). As for `COc1ccc(C(=O)N2c3ccc(C)cc3C(C)(c3ccccc3)CC2(C)C)cc1` (stereo unspecified), the figure is 25% (active).
